Holding throughout (assay): DAPPL (digital affinity profiling via proximity ligation, sequencing); 10 mM Tris-HCl pH 7.5, 50 mM NaCl, 1 mM DTT, 4% glycerol, room temperature, 30 min; GST-TFs on glutathione beads, 16-mer random dsDNA library, 0.1% formaldehyde crosslink after washing; high values mean tight binding
Test [1] concerns the target T1, FEV (Homo sapiens, UniProt Q99581 1-238).
T1 sequence: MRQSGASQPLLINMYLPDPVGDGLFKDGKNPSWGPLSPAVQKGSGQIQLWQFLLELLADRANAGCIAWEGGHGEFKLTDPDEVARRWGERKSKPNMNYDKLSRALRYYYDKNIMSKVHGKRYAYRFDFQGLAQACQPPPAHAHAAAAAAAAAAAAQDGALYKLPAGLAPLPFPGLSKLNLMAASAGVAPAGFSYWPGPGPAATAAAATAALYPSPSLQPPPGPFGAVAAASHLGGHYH
The following applies: protein: recombinant; tags: N-terminal GST; dsDNA, one strand shown. Put shortly:
(§1)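 In yeast, human transcription factors were expressed with a GST fusion, then pulled down on glutathione beads and given DNA barcodes. Pooled with a tag-only sample, they were exposed to 200 nmole of a 16-mer random double-stranded DNA library (Tris/NaCl/DTT/glycerol buffer, room temperature, 30 min), washed, crosslinked with 0.1% formaldehyde, proximity-ligated using BsaI/T4 ligase for 1 h at 37 °C, PCR-amplified and read on an Illumina NextSeq500. Each hexamer's frequency of reads for a factor, divided by the matching frequency for the tag-only sample, gives the binding signal.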

For test [2], the target named is ETV5 (Homo sapiens, UniProt P41161 1-510). As to conditions: protein: recombinant; tags: N-terminal GST; dsDNA, one strand shown. Put shortly: as §1
In test [3] the target is HSF1 (Homo sapiens, UniProt Q00613 1-529). As to conditions: protein: recombinant; tags: N-terminal GST; chain copies: 3; dsDNA, one strand shown. Put shortly:
as §1

For test [4], the target named is T2, SPIC (Homo sapiens, UniProt Q8N5J4 1-248).
T2 sequence: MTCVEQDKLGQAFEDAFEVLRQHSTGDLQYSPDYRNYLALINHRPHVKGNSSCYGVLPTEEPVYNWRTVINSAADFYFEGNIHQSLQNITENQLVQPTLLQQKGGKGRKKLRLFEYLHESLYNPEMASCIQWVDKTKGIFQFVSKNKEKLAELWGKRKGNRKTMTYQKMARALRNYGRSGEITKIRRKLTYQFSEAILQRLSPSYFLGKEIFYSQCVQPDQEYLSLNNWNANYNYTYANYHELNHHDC
As to conditions: protein: recombinant; tags: N-terminal GST; dsDNA, one strand shown. Put shortly:
as §1

Test [5] deals with ELF4 (Homo sapiens, UniProt Q99607 1-663). As to conditions: protein: recombinant; tags: N-terminal GST; dsDNA, one strand shown. Put shortly: as §1
The target of test [6] is T3, ELK4 (Homo sapiens, UniProt P28324-2 1-405).
T3 sequence: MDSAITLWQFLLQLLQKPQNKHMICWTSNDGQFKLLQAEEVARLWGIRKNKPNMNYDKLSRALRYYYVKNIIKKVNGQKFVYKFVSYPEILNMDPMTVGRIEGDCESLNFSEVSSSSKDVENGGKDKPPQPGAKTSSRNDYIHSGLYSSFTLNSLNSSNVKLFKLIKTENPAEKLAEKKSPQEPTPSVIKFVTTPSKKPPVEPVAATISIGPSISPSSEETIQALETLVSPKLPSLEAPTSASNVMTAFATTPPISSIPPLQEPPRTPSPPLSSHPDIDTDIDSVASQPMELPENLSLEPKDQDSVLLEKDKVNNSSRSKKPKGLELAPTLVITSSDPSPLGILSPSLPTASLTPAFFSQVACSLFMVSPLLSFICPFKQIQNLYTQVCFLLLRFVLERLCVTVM
As to conditions: protein: recombinant; tags: N-terminal GST; dsDNA, one strand shown. Put shortly: as §1

In test [7] the target is T4, ETV2 (Homo sapiens, UniProt O00321 1-342).
T4 sequence: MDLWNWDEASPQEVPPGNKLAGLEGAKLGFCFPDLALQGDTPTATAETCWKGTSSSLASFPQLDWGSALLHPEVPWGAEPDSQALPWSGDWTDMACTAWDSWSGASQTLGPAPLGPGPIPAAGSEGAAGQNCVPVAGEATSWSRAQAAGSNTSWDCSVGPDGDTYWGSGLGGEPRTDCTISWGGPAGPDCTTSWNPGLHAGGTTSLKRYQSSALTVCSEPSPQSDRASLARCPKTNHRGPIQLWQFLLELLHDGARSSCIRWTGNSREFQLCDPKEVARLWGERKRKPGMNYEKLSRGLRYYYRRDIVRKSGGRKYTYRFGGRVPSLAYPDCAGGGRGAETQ
The following applies: protein: recombinant; tags: N-terminal GST; dsDNA, one strand shown. Put shortly: as §1

In test [8] the target is T5, ELF3 (Homo sapiens, UniProt P78545 1-371).
T5 sequence: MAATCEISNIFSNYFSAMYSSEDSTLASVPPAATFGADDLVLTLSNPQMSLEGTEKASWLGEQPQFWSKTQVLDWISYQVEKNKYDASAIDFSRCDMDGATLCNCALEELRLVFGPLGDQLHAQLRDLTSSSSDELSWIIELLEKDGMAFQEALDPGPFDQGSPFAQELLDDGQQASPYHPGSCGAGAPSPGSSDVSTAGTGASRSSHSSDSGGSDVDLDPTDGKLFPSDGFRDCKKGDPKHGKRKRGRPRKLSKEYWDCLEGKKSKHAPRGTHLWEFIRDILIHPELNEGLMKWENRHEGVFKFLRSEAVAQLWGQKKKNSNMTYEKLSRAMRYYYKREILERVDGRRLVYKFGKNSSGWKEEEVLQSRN
As to conditions: protein: recombinant; tags: N-terminal GST; dsDNA, one strand shown. Put shortly: as §1

The target of test [9] is CRX (Homo sapiens, UniProt O43186 1-299). As to conditions: protein: recombinant; tags: N-terminal GST; dsDNA, one strand shown. Put shortly:
as §1

Test [10] concerns the target ETV1 (Homo sapiens, UniProt P50549 1-477). The following applies: protein: recombinant; tags: N-terminal GST; dsDNA, one strand shown. Put shortly: as §1
Test [11] addresses T6, ERF (Homo sapiens, UniProt P50548 1-548).
T6 sequence: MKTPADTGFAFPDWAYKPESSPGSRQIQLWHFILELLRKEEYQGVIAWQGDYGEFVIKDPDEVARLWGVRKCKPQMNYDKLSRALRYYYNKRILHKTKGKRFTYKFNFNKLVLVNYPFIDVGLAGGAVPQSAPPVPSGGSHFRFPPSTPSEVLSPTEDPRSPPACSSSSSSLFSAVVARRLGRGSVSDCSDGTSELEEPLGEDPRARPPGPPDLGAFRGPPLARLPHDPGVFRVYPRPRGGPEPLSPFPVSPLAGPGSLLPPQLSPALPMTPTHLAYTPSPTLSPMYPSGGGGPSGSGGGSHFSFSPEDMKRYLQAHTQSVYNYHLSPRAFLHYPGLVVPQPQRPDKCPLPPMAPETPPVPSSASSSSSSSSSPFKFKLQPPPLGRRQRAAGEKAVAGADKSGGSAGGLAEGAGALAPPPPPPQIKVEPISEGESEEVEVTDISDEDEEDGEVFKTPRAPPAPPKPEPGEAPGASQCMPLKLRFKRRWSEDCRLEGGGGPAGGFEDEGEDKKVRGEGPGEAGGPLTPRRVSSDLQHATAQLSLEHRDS
As to conditions: protein: recombinant; tags: N-terminal GST; dsDNA, one strand shown. Put shortly:
as §1

Test [12] has as its target T7, ETV3L (Homo sapiens, UniProt Q6ZN32 1-361).
T7 sequence: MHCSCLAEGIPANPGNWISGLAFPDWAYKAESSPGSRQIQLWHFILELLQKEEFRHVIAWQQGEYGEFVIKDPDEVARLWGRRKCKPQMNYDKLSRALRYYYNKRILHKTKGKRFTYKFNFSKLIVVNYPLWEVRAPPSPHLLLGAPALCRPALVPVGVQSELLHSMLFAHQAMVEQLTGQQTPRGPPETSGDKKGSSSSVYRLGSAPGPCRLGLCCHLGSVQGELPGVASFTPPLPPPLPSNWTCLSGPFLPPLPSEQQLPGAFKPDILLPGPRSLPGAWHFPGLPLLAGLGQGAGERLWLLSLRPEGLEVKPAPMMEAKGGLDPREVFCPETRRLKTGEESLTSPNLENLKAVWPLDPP
The following applies: protein: recombinant; tags: N-terminal GST; dsDNA, one strand shown. Put shortly: as §1

The target of test [13] is T8, ETS2 (Homo sapiens, UniProt P15036 1-469).
T8 sequence: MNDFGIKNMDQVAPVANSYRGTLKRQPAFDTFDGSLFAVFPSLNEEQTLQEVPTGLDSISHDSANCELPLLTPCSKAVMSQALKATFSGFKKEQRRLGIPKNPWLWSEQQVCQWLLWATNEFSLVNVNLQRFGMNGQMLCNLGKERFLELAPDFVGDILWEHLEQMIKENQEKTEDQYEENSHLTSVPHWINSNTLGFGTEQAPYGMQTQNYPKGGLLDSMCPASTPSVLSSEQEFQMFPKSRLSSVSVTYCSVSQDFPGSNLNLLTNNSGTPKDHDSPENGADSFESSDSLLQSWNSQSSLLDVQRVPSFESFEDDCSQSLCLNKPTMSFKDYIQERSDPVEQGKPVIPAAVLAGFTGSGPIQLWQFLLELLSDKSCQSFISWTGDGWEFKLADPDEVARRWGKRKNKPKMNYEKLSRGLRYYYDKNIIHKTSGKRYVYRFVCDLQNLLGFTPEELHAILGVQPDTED
The following applies: protein: recombinant; tags: N-terminal GST; dsDNA, one strand shown. Put shortly: as §1

Test [14] addresses T9, SPDEF (Homo sapiens, UniProt O95238 1-335).
T9 sequence: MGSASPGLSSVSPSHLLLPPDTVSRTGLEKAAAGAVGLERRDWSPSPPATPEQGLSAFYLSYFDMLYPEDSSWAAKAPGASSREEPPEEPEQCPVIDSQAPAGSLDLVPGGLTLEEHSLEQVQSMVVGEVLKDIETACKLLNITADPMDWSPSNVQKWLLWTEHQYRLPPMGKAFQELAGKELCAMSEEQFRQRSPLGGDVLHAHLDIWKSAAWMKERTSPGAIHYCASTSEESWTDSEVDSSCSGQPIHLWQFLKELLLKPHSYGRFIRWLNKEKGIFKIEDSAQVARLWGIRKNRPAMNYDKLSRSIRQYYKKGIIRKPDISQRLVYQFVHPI
The following applies: protein: recombinant; tags: N-terminal GST; dsDNA, one strand shown. Put shortly:
as §1

Test [15] concerns the target T10, ETV7 (Homo sapiens, UniProt Q9Y603 1-341).
T10 sequence: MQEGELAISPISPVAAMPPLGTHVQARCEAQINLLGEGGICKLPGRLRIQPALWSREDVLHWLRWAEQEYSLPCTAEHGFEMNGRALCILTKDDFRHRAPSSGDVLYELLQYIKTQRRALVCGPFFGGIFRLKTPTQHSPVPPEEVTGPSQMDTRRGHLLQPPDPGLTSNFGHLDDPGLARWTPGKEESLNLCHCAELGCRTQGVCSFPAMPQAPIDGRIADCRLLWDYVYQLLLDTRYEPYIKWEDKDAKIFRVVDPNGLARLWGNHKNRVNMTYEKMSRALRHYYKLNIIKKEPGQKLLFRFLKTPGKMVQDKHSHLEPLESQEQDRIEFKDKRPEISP
The following applies: protein: recombinant; tags: N-terminal GST; dsDNA, one strand shown. Put shortly:
as §1

In test [16] the target is T11, ELF5 (Homo sapiens, UniProt Q9UKW6-2 1-255).
T11 sequence: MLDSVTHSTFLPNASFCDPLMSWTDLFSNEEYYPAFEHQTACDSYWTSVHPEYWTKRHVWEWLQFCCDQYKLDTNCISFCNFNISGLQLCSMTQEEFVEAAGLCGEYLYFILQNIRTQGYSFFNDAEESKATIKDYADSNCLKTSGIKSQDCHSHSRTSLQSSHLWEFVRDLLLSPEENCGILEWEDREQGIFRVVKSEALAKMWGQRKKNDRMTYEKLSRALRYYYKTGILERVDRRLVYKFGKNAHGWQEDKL
As to conditions: protein: recombinant; tags: N-terminal GST; dsDNA, one strand shown. Put shortly:
as §1

For test [17], the target named is T12, ETV3 (Homo sapiens, UniProt P41162-2 1-143).
T12 sequence: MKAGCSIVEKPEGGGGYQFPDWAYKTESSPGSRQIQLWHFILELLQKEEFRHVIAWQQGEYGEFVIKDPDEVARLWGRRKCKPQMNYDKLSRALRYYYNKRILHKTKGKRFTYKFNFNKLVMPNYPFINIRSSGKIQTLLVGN
As to conditions: protein: recombinant; tags: N-terminal GST; dsDNA, one strand shown. Put shortly:
as §1

Test [18] concerns the target ETV6 (Homo sapiens, UniProt P41212 1-452). The following applies: protein: recombinant; tags: N-terminal GST; dsDNA, one strand shown. Put shortly: as §1

ETV6, sequence (P41212 whole entry): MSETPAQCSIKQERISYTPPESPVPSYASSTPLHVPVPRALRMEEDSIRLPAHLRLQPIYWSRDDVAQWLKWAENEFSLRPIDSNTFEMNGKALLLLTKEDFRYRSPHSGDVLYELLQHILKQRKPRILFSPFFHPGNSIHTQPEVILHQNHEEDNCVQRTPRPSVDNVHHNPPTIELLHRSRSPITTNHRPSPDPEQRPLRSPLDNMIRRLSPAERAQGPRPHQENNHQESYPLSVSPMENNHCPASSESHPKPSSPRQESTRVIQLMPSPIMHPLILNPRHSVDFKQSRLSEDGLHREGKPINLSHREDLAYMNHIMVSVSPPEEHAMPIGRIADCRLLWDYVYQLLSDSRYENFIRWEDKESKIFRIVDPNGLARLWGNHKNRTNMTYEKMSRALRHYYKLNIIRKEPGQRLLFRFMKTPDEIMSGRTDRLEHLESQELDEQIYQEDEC
ELF4, sequence (Q99607 whole entry): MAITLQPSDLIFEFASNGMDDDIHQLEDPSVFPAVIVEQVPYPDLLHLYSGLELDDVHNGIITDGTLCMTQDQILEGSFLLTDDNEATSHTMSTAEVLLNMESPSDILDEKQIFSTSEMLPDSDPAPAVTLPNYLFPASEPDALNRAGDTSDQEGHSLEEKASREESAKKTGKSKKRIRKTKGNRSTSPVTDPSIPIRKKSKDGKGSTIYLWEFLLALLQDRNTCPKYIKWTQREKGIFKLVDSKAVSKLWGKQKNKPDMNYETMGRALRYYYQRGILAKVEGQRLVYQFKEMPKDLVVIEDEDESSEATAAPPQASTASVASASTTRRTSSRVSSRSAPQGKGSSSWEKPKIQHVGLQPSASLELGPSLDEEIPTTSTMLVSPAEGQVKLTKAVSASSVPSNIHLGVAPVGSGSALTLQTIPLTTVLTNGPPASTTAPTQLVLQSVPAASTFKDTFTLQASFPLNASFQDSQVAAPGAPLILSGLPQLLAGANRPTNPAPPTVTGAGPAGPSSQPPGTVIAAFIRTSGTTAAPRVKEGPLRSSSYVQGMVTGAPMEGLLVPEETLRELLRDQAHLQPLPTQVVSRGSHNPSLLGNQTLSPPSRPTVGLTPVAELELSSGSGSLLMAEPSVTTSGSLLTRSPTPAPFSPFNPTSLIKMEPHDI
ETV1, sequence (P50549 whole entry): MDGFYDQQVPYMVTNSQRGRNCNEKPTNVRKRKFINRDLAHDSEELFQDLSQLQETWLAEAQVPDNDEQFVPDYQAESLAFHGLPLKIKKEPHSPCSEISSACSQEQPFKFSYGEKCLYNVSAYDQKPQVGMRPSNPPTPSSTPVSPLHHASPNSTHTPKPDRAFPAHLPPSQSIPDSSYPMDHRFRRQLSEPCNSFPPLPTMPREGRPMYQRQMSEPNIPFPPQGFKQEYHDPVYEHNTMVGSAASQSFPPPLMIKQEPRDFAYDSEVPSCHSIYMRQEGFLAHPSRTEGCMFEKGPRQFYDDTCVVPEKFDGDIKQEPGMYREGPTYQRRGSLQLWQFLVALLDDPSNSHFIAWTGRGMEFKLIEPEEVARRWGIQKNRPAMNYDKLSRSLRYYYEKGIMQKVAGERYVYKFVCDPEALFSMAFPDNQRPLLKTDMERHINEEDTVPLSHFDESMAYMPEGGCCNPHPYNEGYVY
HSF1, sequence (Q00613 whole entry): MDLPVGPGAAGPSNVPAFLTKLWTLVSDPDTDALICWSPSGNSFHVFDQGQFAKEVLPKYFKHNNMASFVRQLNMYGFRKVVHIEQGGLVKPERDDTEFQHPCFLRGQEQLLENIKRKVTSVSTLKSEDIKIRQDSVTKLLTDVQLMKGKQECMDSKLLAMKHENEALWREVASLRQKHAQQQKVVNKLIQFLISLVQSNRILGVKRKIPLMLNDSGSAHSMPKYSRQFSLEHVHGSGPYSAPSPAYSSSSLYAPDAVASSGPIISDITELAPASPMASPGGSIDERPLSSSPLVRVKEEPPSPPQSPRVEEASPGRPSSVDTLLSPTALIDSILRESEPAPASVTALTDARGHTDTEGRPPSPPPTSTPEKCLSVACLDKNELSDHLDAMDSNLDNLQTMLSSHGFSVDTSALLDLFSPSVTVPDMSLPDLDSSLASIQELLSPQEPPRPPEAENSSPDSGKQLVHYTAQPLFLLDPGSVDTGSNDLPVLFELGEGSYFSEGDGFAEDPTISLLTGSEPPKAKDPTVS
ETV5, sequence (P41161 whole entry): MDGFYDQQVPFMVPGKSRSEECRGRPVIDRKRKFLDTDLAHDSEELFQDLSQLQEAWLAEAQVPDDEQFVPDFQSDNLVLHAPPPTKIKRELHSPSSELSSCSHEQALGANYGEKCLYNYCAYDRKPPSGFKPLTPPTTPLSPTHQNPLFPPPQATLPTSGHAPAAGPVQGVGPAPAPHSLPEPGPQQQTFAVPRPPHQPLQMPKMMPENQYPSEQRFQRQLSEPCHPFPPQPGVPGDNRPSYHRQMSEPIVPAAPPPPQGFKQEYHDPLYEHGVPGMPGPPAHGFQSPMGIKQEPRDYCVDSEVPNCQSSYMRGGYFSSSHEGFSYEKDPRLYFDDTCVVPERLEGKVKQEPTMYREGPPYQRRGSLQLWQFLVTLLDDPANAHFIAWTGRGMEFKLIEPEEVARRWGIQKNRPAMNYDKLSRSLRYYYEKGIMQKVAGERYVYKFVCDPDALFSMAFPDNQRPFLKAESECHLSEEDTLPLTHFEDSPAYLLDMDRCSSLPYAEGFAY
CRX, sequence (O43186 whole entry): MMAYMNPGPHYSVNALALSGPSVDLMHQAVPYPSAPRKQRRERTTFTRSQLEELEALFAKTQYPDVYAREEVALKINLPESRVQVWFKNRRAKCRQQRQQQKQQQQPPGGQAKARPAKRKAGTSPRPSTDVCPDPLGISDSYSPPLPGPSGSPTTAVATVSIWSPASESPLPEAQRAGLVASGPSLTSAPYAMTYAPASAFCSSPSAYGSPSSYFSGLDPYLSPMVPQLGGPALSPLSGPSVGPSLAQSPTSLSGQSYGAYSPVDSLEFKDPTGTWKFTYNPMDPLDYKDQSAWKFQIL

As to CAATAT, the binding signal in test [1] was 1.25 fold enrichment (6-mer frequency, TF over GST control); in test [2], 1.33 fold enrichment (6-mer frequency, TF over GST control); in test [3] it was 1.11 fold enrichment (6-mer frequency, TF over GST control); in test [4] it was 1.23 fold enrichment (6-mer frequency, TF over GST control); in test [5], 1.28 fold enrichment (6-mer frequency, TF over GST control); in test [6], 1.31 fold enrichment (6-mer frequency, TF over GST control). Further, the binding signal in [7] is 1.29 fold enrichment (6-mer frequency, TF over GST control); in [8] it was 1.28 fold enrichment (6-mer frequency, TF over GST control); in test [9] it was 1.15 fold enrichment (6-mer frequency, TF over GST control); in [10], 1.27 fold enrichment (6-mer frequency, TF over GST control); in test [11], 1.28 fold enrichment (6-mer frequency, TF over GST control); in test [12], 1.26 fold enrichment (6-mer frequency, TF over GST control). In addition, the binding signal in test [13] is 1.28 fold enrichment (6-mer frequency, TF over GST control); in test [14] it was 1.34 fold enrichment (6-mer frequency, TF over GST control); in test [15] it was 1.27 fold enrichment (6-mer frequency, TF over GST control); in [16], 1.2 fold enrichment (6-mer frequency, TF over GST control); in test [17] it was 1.33 fold enrichment (6-mer frequency, TF over GST control); in test [18], 1.23 fold enrichment (6-mer frequency, TF over GST control).

Source of the values: PMC7862700, “An all-to-all approach to the identification of sequence-specific readers for epigenetic DNA modifications on cytosine”.
